# Reference: ChEMBL document CHEMBL2218924, “A broad activity screen in support of a chemogenomic map for kinase signalling research and drug discovery” (Biochem J, 2013)
# Key:
# [1] = molecular target: Tyrosine-protein kinase SYK (Homo sapiens) (UniProt P43405); settings: at 10 µM
# [2] = molecular target: T1, Serine/threonine-protein kinase TAO1 (Homo sapiens) (UniProt Q7L7X3); settings: at 1 µM
# T1 sequence (whole entry): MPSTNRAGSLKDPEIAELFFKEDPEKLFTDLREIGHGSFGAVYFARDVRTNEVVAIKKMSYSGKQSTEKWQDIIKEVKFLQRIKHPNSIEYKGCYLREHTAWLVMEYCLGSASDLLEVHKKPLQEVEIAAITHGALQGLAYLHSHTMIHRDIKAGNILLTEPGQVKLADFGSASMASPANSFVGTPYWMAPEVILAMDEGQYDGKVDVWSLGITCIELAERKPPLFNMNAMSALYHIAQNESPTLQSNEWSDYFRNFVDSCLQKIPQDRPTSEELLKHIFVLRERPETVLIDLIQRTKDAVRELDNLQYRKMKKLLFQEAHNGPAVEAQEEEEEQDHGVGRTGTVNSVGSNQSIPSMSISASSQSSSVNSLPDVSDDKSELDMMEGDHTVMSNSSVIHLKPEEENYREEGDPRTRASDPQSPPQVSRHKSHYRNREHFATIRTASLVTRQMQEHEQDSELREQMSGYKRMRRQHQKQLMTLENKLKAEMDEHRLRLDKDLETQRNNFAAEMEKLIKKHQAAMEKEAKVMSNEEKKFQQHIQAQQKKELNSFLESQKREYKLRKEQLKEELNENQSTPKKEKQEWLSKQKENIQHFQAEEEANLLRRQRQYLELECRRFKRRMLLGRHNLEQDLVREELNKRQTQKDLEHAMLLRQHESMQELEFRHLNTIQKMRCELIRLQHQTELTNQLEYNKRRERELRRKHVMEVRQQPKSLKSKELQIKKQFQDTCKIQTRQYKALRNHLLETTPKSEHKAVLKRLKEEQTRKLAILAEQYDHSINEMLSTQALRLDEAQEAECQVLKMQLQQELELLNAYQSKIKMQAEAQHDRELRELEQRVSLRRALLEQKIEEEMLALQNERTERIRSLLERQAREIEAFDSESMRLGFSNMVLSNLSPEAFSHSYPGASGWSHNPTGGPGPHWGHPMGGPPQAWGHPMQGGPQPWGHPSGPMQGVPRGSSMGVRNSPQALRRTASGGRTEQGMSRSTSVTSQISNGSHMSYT
# [3] = molecular target: T1, Serine/threonine-protein kinase TAO1 (Homo sapiens); settings: at 10 µM
# [4] = molecular target: T2, Serine/threonine-protein kinase TAO2 (Homo sapiens) (UniProt Q9UL54); settings: at 1 µM
# T2 sequence (whole entry): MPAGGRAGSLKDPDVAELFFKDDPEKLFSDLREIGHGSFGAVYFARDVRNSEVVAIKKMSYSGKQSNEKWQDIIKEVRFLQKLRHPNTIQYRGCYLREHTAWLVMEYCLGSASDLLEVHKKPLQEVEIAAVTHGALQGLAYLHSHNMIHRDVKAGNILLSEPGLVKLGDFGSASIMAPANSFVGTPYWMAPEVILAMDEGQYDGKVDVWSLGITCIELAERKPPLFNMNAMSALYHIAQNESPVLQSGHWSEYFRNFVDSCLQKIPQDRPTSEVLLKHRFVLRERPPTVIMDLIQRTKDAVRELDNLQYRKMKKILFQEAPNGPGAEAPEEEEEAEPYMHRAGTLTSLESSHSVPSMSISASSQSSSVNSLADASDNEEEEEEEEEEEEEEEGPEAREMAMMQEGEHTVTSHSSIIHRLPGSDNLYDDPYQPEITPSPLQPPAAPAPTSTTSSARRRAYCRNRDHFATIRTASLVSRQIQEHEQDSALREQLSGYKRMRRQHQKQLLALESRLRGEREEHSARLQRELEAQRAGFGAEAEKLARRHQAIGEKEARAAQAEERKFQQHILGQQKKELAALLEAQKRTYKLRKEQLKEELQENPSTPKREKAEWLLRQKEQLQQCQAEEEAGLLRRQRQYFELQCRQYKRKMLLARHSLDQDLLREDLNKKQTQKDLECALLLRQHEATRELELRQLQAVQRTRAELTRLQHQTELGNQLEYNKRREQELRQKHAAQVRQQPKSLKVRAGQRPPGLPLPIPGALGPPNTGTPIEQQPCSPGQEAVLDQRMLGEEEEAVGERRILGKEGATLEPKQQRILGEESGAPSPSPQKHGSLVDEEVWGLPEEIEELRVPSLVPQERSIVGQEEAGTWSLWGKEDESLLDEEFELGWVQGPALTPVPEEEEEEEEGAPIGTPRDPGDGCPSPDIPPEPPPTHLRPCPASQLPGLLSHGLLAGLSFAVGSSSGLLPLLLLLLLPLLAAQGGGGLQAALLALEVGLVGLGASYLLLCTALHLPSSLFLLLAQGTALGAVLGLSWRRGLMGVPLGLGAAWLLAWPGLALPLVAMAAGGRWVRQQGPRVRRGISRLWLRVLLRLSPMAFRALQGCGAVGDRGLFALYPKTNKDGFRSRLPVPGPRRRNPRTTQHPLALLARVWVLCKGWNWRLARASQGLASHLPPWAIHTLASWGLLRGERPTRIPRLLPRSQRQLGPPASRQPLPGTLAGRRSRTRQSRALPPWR
# [5] = molecular target: T2, Serine/threonine-protein kinase TAO2 (Homo sapiens); settings: at 10 µM
# [6] = molecular target: T3, Serine/threonine-protein kinase TAO3 (Homo sapiens) (UniProt Q9H2K8); settings: at 1 µM
# T3 sequence (whole entry): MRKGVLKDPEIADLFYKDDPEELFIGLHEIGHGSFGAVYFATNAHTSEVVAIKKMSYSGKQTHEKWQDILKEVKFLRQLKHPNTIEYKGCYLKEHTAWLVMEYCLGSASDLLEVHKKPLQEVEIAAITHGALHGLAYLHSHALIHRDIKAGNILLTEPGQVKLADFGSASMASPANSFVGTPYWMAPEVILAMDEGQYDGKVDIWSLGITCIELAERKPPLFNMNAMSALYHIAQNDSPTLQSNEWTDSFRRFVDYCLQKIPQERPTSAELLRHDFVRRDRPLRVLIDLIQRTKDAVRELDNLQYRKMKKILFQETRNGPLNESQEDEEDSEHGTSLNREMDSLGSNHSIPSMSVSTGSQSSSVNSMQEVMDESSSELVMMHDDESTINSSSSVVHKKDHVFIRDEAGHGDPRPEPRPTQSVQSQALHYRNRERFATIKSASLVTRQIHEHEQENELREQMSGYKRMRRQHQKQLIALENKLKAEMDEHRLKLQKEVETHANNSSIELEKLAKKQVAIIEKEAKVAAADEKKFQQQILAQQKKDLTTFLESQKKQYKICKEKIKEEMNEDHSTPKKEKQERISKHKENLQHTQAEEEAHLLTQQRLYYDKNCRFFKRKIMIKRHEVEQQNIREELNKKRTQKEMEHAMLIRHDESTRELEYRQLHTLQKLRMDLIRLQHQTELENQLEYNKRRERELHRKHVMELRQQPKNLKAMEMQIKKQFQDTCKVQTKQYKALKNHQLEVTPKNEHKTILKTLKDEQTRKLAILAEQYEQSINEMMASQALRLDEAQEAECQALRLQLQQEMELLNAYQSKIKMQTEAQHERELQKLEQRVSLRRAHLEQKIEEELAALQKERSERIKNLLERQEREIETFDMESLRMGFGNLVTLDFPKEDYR
# [7] = molecular target: T3, Serine/threonine-protein kinase TAO3 (Homo sapiens); settings: at 10 µM
# [8] = molecular target: T4, Serine/threonine-protein kinase TBK1 (Homo sapiens) (UniProt Q9UHD2); settings: at 1 µM
# T4 sequence (whole entry): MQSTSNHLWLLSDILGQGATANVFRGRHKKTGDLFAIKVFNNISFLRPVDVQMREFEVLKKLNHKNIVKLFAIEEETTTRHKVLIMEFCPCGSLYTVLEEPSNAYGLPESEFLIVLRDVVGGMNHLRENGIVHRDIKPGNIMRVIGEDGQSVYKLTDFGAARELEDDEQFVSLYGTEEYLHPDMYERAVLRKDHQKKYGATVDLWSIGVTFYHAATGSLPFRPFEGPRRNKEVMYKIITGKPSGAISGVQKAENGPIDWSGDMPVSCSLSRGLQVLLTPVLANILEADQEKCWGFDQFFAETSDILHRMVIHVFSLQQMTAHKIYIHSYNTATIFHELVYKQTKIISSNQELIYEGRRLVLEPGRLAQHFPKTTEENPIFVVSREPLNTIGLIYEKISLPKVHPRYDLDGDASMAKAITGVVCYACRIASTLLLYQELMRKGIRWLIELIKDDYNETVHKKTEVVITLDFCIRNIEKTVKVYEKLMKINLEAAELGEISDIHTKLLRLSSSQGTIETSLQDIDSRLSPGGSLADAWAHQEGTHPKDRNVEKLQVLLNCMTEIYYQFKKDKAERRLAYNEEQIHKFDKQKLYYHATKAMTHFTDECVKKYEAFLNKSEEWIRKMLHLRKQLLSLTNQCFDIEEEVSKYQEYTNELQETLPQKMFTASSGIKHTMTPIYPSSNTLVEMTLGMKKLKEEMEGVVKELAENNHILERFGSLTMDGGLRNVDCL
# [9] = molecular target: T4, Serine/threonine-protein kinase TBK1 (Homo sapiens); settings: at 10 µM
# [10] = molecular target: T5, TGF-beta receptor type-1 (Homo sapiens) (UniProt P36897); settings: at 1 µM
# T5 sequence (whole entry): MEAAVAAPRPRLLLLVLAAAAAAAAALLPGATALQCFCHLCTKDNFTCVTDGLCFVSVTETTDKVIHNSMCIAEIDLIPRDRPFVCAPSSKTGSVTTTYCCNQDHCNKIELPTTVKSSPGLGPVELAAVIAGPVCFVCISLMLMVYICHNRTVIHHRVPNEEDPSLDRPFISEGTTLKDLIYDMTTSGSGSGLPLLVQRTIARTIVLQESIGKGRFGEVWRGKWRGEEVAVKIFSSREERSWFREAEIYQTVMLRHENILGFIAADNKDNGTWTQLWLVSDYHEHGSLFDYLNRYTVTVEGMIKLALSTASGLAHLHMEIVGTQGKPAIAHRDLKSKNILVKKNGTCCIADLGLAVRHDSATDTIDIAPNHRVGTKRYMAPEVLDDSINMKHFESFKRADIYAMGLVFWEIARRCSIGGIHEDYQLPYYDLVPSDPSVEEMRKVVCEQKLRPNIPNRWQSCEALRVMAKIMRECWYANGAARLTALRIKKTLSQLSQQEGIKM
# [11] = molecular target: T5, TGF-beta receptor type-1 (Homo sapiens); settings: at 10 µM
# [12] = molecular target: T6, Inhibitor of nuclear factor kappa-B kinase subunit alpha (Homo sapiens) (UniProt O15111); settings: at 1 µM
# T6 sequence (whole entry): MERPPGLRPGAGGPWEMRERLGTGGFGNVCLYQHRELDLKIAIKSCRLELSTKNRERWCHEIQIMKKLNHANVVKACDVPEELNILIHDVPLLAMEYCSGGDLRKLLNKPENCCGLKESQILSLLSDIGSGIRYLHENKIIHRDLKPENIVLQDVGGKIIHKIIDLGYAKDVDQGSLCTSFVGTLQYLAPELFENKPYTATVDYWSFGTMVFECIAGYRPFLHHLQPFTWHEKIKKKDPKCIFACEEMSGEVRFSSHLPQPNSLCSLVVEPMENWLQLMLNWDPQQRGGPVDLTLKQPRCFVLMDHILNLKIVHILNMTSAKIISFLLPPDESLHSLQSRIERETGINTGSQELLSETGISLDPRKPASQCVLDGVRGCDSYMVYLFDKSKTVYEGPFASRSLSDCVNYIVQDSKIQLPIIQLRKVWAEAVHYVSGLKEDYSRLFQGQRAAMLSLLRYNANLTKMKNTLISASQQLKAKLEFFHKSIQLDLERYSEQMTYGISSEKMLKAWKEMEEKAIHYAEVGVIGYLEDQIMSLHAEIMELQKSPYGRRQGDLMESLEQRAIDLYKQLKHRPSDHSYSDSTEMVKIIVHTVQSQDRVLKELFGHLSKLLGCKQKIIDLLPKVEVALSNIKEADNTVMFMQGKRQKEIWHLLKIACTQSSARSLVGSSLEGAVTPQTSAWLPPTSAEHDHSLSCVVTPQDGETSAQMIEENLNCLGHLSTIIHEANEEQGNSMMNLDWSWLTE
# [13] = molecular target: T6, Inhibitor of nuclear factor kappa-B kinase subunit alpha (Homo sapiens); settings: at 10 µM
# [14] = molecular target: T7, Inhibitor of nuclear factor kappa-B kinase subunit beta (Homo sapiens) (UniProt O14920); settings: at 1 µM
# T7 sequence (whole entry): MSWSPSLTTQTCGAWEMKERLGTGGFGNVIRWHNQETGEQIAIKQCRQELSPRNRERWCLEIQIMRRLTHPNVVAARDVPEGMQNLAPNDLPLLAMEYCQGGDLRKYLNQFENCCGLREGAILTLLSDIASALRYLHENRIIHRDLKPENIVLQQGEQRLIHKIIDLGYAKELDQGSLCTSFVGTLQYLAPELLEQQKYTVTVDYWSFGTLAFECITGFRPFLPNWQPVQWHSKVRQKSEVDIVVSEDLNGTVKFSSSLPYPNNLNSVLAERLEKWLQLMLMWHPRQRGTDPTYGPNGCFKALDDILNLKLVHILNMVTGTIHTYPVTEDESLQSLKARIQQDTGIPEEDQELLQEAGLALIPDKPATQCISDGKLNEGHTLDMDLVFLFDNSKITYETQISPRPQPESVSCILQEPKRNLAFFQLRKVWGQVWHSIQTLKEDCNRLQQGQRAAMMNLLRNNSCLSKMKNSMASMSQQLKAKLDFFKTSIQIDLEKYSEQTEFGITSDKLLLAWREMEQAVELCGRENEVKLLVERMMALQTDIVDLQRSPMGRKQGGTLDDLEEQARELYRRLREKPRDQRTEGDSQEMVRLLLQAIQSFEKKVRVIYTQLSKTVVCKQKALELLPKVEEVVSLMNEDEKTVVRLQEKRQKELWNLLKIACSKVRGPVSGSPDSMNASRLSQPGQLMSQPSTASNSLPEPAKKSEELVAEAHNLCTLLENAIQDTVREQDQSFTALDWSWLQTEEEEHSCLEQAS
# [15] = molecular target: T7, Inhibitor of nuclear factor kappa-B kinase subunit beta (Homo sapiens); settings: at 10 µM
smiles,measurement,setting,value
Cn1c2ccccc2c2c3c(c4c5ccccc5n(CCC#N)c4c21)CNC3=O,residual activity,[1],5%
same,residual activity,[2],7%
same,residual activity,[3],10%
same,residual activity,[4],10%
same,residual activity,[5],9%
same,residual activity,[6],19%
same,residual activity,[7],16%
same,residual activity,[8],11%
same,residual activity,[9],9%
same,residual activity,[10],69%
same,residual activity,[11],63%
same,residual activity,[12],48%
same,residual activity,[13],19%
same,residual activity,[14],72%
same,residual activity,[15],63%
